Compound activity: PubChem BioAssay, ICCB-Longwood Screening Facility, Harvard Medical School
Mtb MenB inh – inhibitors of Mycobacterium tuberculosis MenB enzyme | P9WNP5 | MenB enzyme assay, absorbance read-out | inhibition, % (no concentration beside the values) | 100,000 tested, 0.43% active; in the data active = inhibition above about 21%, passing the limit was not always enough
MbtI inh – inhibitors of Mycobacterium tuberculosis siderophore enzyme MbtI; purified MbtI enzyme, fluorescence intensity read-out; P9WFX0; AID 493033; 100,000 tested, 0.89% active; inhibition, % (no concentration beside the values); in the data active = inhibition mostly above about 56%, no sharp cut-off; inactive = mostly below about 77%
Polio RdRp inh – inhibitors of poliovirus RNA polymerase binding and polymerization; poliovirus polymerase elongation, fluorescence polarization; hits give low values; P03300; AID 588519; 150,000 tested, 0.66% active; % elongation, % (compound at 16.7 µg/mL); in the data active = % elongation below about 90%
Target sequence (P03300 1749-2209 limits assumed): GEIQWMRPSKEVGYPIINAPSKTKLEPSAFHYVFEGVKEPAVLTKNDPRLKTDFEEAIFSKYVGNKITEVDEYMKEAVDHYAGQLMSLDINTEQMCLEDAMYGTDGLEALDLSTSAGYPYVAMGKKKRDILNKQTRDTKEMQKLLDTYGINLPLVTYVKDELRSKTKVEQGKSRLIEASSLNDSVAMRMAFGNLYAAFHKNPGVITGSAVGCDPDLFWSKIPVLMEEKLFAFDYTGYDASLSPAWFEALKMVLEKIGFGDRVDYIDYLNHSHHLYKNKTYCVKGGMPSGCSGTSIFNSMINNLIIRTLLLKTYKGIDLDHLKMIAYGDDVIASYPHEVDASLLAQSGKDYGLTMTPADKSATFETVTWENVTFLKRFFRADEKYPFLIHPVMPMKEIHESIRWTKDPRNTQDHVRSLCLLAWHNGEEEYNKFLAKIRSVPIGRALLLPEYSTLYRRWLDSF
AID504770 – E. coli YBA685 growth inhibition, screen for V. cholerae RctB inhibitors; E. coli YBA685 rctB-dependent plasmid, OD600 growth, 3 h; hits give low values; z-score (concentration not given with the values); 130,000 tested, 0.27% active; AID 504770; in the data active = z-score below about -2, passing the limit was not always enough
Of the large screens only hits and unclear results are named; the others gave an inactive call; ! = a repeat was not active. The list is not random: actives were taken first. Their share in the collection is about 1.5%.

CN1CCN(S(=O)(=O)c2ccccc2C(F)(F)F)CC1	Polio RdRp inh 89
COc1ccc(C(C(=O)NCc2ccccc2)N(Cc2ccco2)C(=O)c2cnccn2)cc1 (centres undefined)	Mtb MenB inh 36.4
N#Cc1ccc(NC(=O)CCC(=O)c2cccs2)cc1	Polio RdRp inh 83.0
Cc1nn(CCC(N)=S)c2nc(-c3ccccc3)ccc12	Polio RdRp inh 73
C[C@H]1c2cccc(O)c2C(O)=C2C(=O)[C@]3(O)C(O)=C(C(N)=O)C(=O)[C@@H](N(C)C)[C@@H]3[C@@H](O)[C@@H]21	none
Cc1cc(N)c(O)cc1C	MbtI inh 100
O=C1CSc2nnc(Cn3nnc4ccccc43)n2N1	MbtI inh 87
Nn1c(-c2ccco2)n[nH]c1=S	none
COc1ccc(C(=S)N2CCCC2)cc1OC	none
CSc1ncc2c(n1)-c1ccccc1N(Cc1ccccc1)S2(=O)=O	Polio RdRp inh -15 (no result: Mtb MenB inh, MbtI inh, AID504770)
CC1(C)C(C(=O)O)N2C(=O)CC2S1(=O)=O (centres undefined)	AID504770 -2.4
O=C(CSc1nnc(-c2ccoc2)c(-c2ccoc2)n1)c1ccc(-c2ccccc2)cc1	MbtI inh 61
O=C(CCCn1sc2ccccc2c1=O)NCc1cccs1	MbtI inh 81.6
COC(=O)Cc1cccc2ccccc12	none (no result: Mtb MenB inh)
O=c1[nH]c(=S)[nH]c(C(F)(F)F)c1Cc1ccc(Cl)c(Cl)c1	none
COc1ccccc1-c1noc(-c2ccccc2C(=O)NCc2ccco2)n1	MbtI inh 59
Nc1nnc(CCCn2c(=O)oc3ccccc32)s1	Polio RdRp inh 86 (no result: MbtI inh)
S=c1nc(Cc2ccccc2)[nH][nH]1	none (no result: MbtI inh)
CN1C(=O)Cc2ccccc2C1=O	Polio RdRp inh 38.0
Cc1sc2ncn(CC(=O)NC3CCCCCC3)c(=O)c2c1S(=O)(=O)N1CCN(c2ncccn2)CC1	none
O=C(O)CCC(=O)c1cccs1	Polio RdRp inh 82.0 (no result: Mtb MenB inh)
O=c1oc(C23CC4CC(CC(C4)C2)C3)ns1	Polio RdRp inh 73 (no result: MbtI inh)
CN1C(=O)/C(=C/c2ccc(I)o2)C(=O)NC1=S	MbtI inh 83
Cc1ccccc1NC(=O)c1sc2nc3c(cc2c1N)CN(Cc1ccccc1)CC3	none (no result: Mtb MenB inh, MbtI inh, AID504770)
COc1cccc(N2CC(NC(=O)/C=C\c3ccc4c(c3)OCO4)CC2=O)c1 (centres undefined)	Polio RdRp inh 81.0 (no result: Mtb MenB inh, MbtI inh, AID504770)
COC(=O)C1=C(C)Nc2ccccc2S1	MbtI inh 58
COc1ccc(OC)c(CNC(=O)Nc2cn(CC(C)C)c(=O)c3ccccc23)c1	Polio RdRp inh 25 (no result: Mtb MenB inh, MbtI inh, AID504770)
CCCCS(=O)(=O)CC(O)CSc1nc(-c2ccc(C)cc2)cc(-c2ccccc2)c1C#N (centres undefined)	Polio RdRp inh 81 (no result: Mtb MenB inh, MbtI inh, AID504770)
CC(C)Cn1cc(NC(=O)N2CCN(c3cccc(Cl)c3)CC2)c2ccccc2c1=O	none (no result: Mtb MenB inh, MbtI inh, AID504770)
Cc1nc2c3ccccc3nc(NNC(=O)CCC(=O)N3CCN(c4cccc(Cl)c4)CC3)n2n1	none (no result: Mtb MenB inh, MbtI inh, AID504770)
Oc1ccc(-c2nc3ccccc3s2)cc1	AID504770 -2.3 (no result: Polio RdRp inh)
O=C(CNc1cccc(Oc2ccccc2)c1)N1CCc2ccccc21	none (no result: Mtb MenB inh)
O=C(Nc1cccc(Cl)c1)c1c(NC(=O)C(F)(F)F)sc2c1CCCC2	Polio RdRp inh 79 (no result: Mtb MenB inh, MbtI inh, AID504770)
O=S(=O)(c1ccccc1)c1ccc(-c2ccn[nH]2)cc1	none (no result: Mtb MenB inh, MbtI inh, Polio RdRp inh)
O=C(Nc1ccccc1)Nc1ccc2nnsc2c1	none
CN(C)c1nc(-c2ccccc2)c(CC(=O)O)s1	none
N#C/C(=C(/O)C(F)(F)F)c1nc2ccccc2s1	none (no result: Mtb MenB inh, MbtI inh, Polio RdRp inh)
COc1nncc(-c2cnnc(SC)n2)n1	Polio RdRp inh 15, AID504770 -2 (no result: MbtI inh)
Cc1nc2c3ccccc3nc(NNC(=O)CCC(=O)N3CCN(c4ccccc4)CC3)n2n1	Polio RdRp inh 85 (no result: Mtb MenB inh, MbtI inh, AID504770)
COC1=CC(=O)c2ccccc2C1=O	Polio RdRp inh 85, AID504770 -2.6
CCCN(CCC)C(=O)c1c[nH]c2ccc(S(=O)(=O)N(C)c3ccccc3OCC)cc2c1=O	none (no result: Mtb MenB inh, MbtI inh, Polio RdRp inh)
NC(=O)NC(=O)CSc1nc(N)cc(=O)[nH]1	none
CN(C)[C@@H]1C(=O)C(C(N)=O)=C(O)[C@@]2(O)C(=O)C3=C(O)c4c(O)cccc4[C@@](C)(O)[C@H]3[C@H](O)[C@@H]12	AID504770 -3.9
Nc1nc(NCc2ccccc2OC(F)(F)F)n[nH]1	none (no result: Mtb MenB inh, MbtI inh, Polio RdRp inh)
O=C(Cn1cc(Br)ccc1=O)c1ccc2c(c1)OCCO2	none
O=C1N=c2ccccc2=C1c1sc(N2CCCCC2)nc1O	Polio RdRp inh 58
Cc1ccc(C(=O)N/C(=C/c2ccccc2)C(=O)NCc2ccco2)cc1	Mtb MenB inh 46
O=C(NCc1ccccc1)/C(=C\c1ccccc1)NC(=O)c1ccccc1	none
CC(C)Cn1cc(NC(=O)NCc2cccc(Cl)c2)c2ccccc2c1=O	Polio RdRp inh 58 (no result: Mtb MenB inh, MbtI inh, AID504770)
Sc1sccc1C=NC1CCCCC1	MbtI inh 99
COc1cc(CNC(C)(C)C)ccc1OCC(=O)NC(C)(C)C	none
CC(C)(C)c1cc(CCC#N)cc(C(C)(C)C)c1O	none
O=C(OCC1CCNCC1)c1ccc2c(c1)OCO2	none
O=C(CN1CCCC1)Nc1nc(-c2ccc3c(c2)CCN3C(=O)C2CC2)cs1	none
COC(=O)CC1SC(=O)NC1=Nc1ccc(C)cc1 (centres undefined)	none (no result: Mtb MenB inh, MbtI inh, Polio RdRp inh)
CC(C)C(NC(=O)c1ccc2c(=O)n3c(nc2c1)CCC3)c1ccc2c(c1)OCCCO2 (centres undefined)	none
Cc1ccccc1NC(=O)c1c(NC(=O)C(C)Oc2cccc(Cl)c2)sc2c1CCCC2 (centres undefined)	Polio RdRp inh 87 (no result: Mtb MenB inh, MbtI inh, AID504770)
O=C1NCC(COc2cccc3ccccc23)O1 (centres undefined)	none (no result: Mtb MenB inh, Polio RdRp inh)
CCOc1ccc(/C=N/O)cc1	Mtb MenB inh 26
Cc1c2cnn(-c3ccccc3)c(=O)c2c(C)n1CCCC(=O)NCC1CCCO1 (centres undefined)	none (no result: Mtb MenB inh, MbtI inh, Polio RdRp inh)
Cc1oc2c(c1C(=O)NCc1ccccc1)C(=O)c1ccccc1C2=O	none
c1ccc2c(c1)COC1(CCCCC1)N2	Mtb MenB inh 38
NS(=O)(=O)c1ccc(-n2cccc2C=C2C(=O)NC(=S)NC2=O)cc1	MbtI inh 97
O=C(COc1ccc(Cl)cc1)Nc1sc2c(c1C(=O)Nc1cccc(Cl)c1)CCCC2	Polio RdRp inh 81 (no result: Mtb MenB inh, MbtI inh, AID504770)
Cc1cccc(NC(=O)c2c(NC(=O)C(F)(F)F)sc3c2CCCCC3)c1	none (no result: Mtb MenB inh, MbtI inh, AID504770)
O=C1Cc2ccccc2C(=O)N1Cc1ccco1	Polio RdRp inh 76.0 (no result: Mtb MenB inh)
CSc1ncc2c(n1)-c1ccccc1N(C)S2(=O)=O	none
COC(=O)c1ccc(/C=C/C(=O)OCC#N)cc1	Polio RdRp inh 88.0
O=C(CSC1=NCCS1)OCN1C(=O)c2ccccc2C1=O	Mtb MenB inh 38
COc1ccc(C)cc1NC(=O)CN1CCSc2ccccc21	none
CCCCCOc1ccc(C(=O)/C=C/C(=O)O)cc1	MbtI inh 63
O=C1CCCC(O)=C1C1(O)C(=O)c2ccccc2C1=O	Polio RdRp inh 79
CCN(CC)C(=O)CSc1nnc(-c2ccco2)n1CC1CCCO1 (centres undefined)	none
O=C1C2SCCN2C(=S)N1c1cccc(C(F)(F)F)c1 (centres undefined)	MbtI inh 70
COc1ccc(CCNC(=O)CSc2nnc(C)s2)cc1OC	none
N#C/C(=C(/O)C1CC1)c1nc2ccccc2s1	MbtI inh 92 (no result: Mtb MenB inh)
O=C(CSc1cccc[n+]1[O-])c1cc2ccccc2o1	MbtI inh 98 (no result: Mtb MenB inh)
C=Cc1ccc2c(ccn2C(C)=O)c1	none
COc1cc(C2=Nc3c(c(C)nn3-c3ccccc3)P(=O)(N3CCOCC3)O2)cc(OC)c1OC (centres undefined)	none
